In PubChem BioAssay AID1159580 (chemical genetic matrix, 2015):
Hit rate of the full screen: of about 5,500 compounds, about 2,000 (36%) were called active. Inconclusive results (about 18%) are left out. Cut-off read from the data, not from the text of the source: active = normalized growth mostly below about 0.91 (no sharp cut-off); inconclusive = no clear call, values can overlap the other calls; inactive = mostly above about 0.92. This is one part of the list.

Assay: chemical genetic growth profiling, strain panel (AID 1159580);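 note: tested at 20 µM; growth read once vehicle control cultures reached saturation at 30 °C; 1 = growth at the plate median or of vehicle wells; lower values mean less growth of the strain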
Settings: S. cerevisiae deletion strains, growth OD

Measured: normalized growth

CN=C(NC#N)NCCSCc1nc(N=C(N)N)cs1
inactive: locus YAL021C, strain ccr4, active compounds read low 0.966 | locus YAL026C, strain drs2, active compounds read low 0.981 | locus YAL030W, strain snc1, active compounds read low 0.998 | locus YBL061C, strain skt5, active compounds read low 0.988 | locus YBR009C, strain hhf1, active compounds read low 0.99 | locus YBR023C, strain chs3, active compounds read low 0.991 | locus YBR171W, strain sec66, active compounds read low 0.975 | locus YBR231C, strain swc5, active compounds read low 0.986 | locus YBR279W, strain paf1, active compounds read low 0.99 | locus YCL011C, strain gbp2, active compounds read low 0.966 | locus YCL016C, strain dcc1, active compounds read low 0.984 | locus YCL061C, strain MRC1, active compounds read low 0.974 | locus YCL069W, strain vba3, active compounds read low 0.978 | locus YCR088W, strain abp1, active compounds read low 0.967 | locus YDL005C, strain med2, active compounds read low 0.986 | locus YDL040C, strain nat1, active compounds read low 0.994 | locus YDR001C, strain nth1, active compounds read low 0.978 | locus YDR069C, strain doa4, active compounds read low 0.988 | locus YDR137W, strain rgp1, active compounds read low 0.977 | locus YDR159W, strain sac3, active compounds read low 0.985 | locus YDR195W, strain ref2 0.957 | locus YDR297W, strain sur2, active compounds read low 0.976 | locus YDR334W, strain swr1, active compounds read low 0.944 | locus YDR335W, strain msn5, active compounds read low 0.974 | locus YDR392W, strain spt3, active compounds read low 0.977 | locus YEL003W, strain gim4, active compounds read low 0.977 | locus YEL037C, strain rad23, active compounds read low 0.937 | locus YEL061C, strain CIN8 (second series), active compounds read low 0.979 | locus YER015W, strain faa2, active compounds read low 0.981 | locus YER016W, strain bim1, active compounds read low 0.99 | locus YER111C, strain swi4, active compounds read low 0.993 | locus YER155C, strain BEM2 (second series), active compounds read low 0.99 | locus YFR010W, strain ubp6, active compounds read low 0.96 | locus YGL167C, strain pmr1, active compounds read low 0.982 | locus YGL173C, strain kem1, active compounds read low 0.983 | locus YGL227W, strain vid30, active compounds read low 0.981 | locus YGL240W, strain doc1, active compounds read low 0.991 | locus YGL253W, strain hxk2, active compounds read low 0.998 | locus YHR013C, strain ard1, active compounds read low 0.97 | locus YHR027C, strain rpn1, active compounds read low 0.984 | locus YHR142W, strain chs7, active compounds read low 0.947 | locus YJL092W, strain hpr5, active compounds read low 0.978 | locus YJL095W, strain BCK1 (second series), active compounds read low 0.984 | locus YJL115W, strain asf1, active compounds read low 0.959 | locus YJL129C, strain trk1, active compounds read low 0.971 | locus YJL154C, strain vps35, active compounds read low 0.979 | locus YJL164C, strain tpk1, active compounds read low 0.989 | locus YJL166W, strain qcr8, active compounds read low 0.987 | locus YJL187C, strain SWE1, active compounds read low 0.985 | locus YKL160W, strain elf1, active compounds read low 0.975 | locus YKR026C, strain gcn3, active compounds read low 0.963 | locus YKR091W, strain srl3, active compounds read low 0.986 | locus YLL001W, strain dnm1, active compounds read low 0.985 | locus YLL026W, active compounds read low 0.98 | locus YLL041C, strain sdh2, active compounds read low 0.973 | locus YLR027C, strain aat2, active compounds read low 0.984 | locus YLR221C, strain rsa3, active compounds read low 0.987 | locus YLR258W, strain gsy2, active compounds read low 0.996 | locus YLR262C, strain YPT6 (second series), active compounds read low 0.984 | locus YLR320W, strain mms22, active compounds read low 0.99 | locus YLR342W, strain FKS1, active compounds read low 0.987 | locus YLR357W, strain rsc2, active compounds read low 0.977 | locus YLR370C, strain arc18, active compounds read low 0.983 | locus YLR384C, strain iki3, active compounds read low 0.991 | locus YML120C, strain ndi1, active compounds read low 0.949 | locus YMR058W, strain fet3, active compounds read low 0.966 | locus YMR125W, strain sto1, active compounds read low 0.992 | locus YMR129W, active compounds read low 0.981 | locus YMR205C, strain PFK2, active compounds read low 0.994 | locus YMR231W, strain pep5, active compounds read low 0.984 | locus YNL071W, strain lat1, active compounds read low 0.977 | locus YNL209W, strain ssb2, active compounds read low 0.982 | locus YNL248C, strain rpa49, active compounds read low 0.94 | locus YNL322C, strain KRE1 (second series), active compounds read low 0.984 | locus YNR049C, strain mso1, active compounds read low 0.982 | locus YOR001W, strain rrp6, active compounds read low 0.975 | locus YOR070C, strain gyp1, active compounds read low 0.999 | locus YOR080W, strain dia2, active compounds read low 0.974 | locus YOR083W, strain WHI5, active compounds read low 0.975 | locus YOR106W, strain vam3, active compounds read low 0.983 | locus YOR265W, strain rbl2, active compounds read low 0.991 | locus YOR270C, strain vph1, active compounds read low 0.983 | locus YOR290C, strain snf2, active compounds read low 1.01 | locus YPL051W, strain arl3, active compounds read low 0.981 | locus YPL078C, strain atp4, active compounds read low 0.976 | locus YPL106C, strain sse1, active compounds read low 0.984 | locus YPL240C, strain hsp82, active compounds read low 0.971
